Data taken from PubChem BioAssay (NCATS).
“And” between values parts separate entries of the source, which are not always exact repeats. Equal values may be shown once. Inconclusive results are not listed. The source made the active and inactive calls. Calls come from the whole dose curve.

Molecular target: Bile acid receptor (Homo sapiens) (UniProt Q96RI1)
Test: qHTS assay for small molecule agonists of farnesoid X receptor signaling (AID 588527);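 note: series mostly up to about 77 µM; 0% = vehicle basal and 100% = reference agonist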
Conditions: HEK293T FXR-UAS-bla, beta-lactamase ratio, 16 h; activation: hits give high values
Text: NIH Chemical Genomics Center [NCGC] U.S. Environmental Protection Agency [EPA] National Institutes of Environmental Health Sciences [NIEHS] National Toxicology Program [NTP] NCGC Assay Overview The farnesoid-X-receptor (FXR), a nuclear hormone receptor is highly expressed in liver, intestine, kidney and adrenal cortex. Natural ligands of FXR are the bile acids (Cholic acid, Chenodeoxy cholic acid etc). It is an important regulator of diverse metabolic pathways, including the bile acid homeostasis, lipid and glucose metabolisms. FXR regulates the expression of target genes by binding either as a monomer or as a heterodimer with RXR (retinoid X receptor). As FXR regulates a large number of target genes involved in bile acid, lipoprotein and glucose metabolisms, it is a potential pharmacological target for bile acid and lipid disorders. Thus screening environmental chemicals on FXR signaling can be used for the studies focused on metabolic syndrome, hepatic and intestinal toxicity etc.
NCGC Assay Protocol Summary Using a beta-lactamase reporter-gene under control of Farnesoid X receptor (FXR) response element, a cell-based assay [GeneBLAzer FXR-UAS-bla assay developed by Invitrogen] was used to measure FXR ligands signaling. GeneBLAzer FXR-UAS-bla HEK293T cells were used with assay medium containing 10% dialyzed FBS. The assay was performed in clear bottom black Greiner 1536-well plates. Chenodeoxycholic acid and Guggulsterone were used in the screen as agonist and antagonist positive controls respectively. Library compounds were measured for their ability to stimulate the reporter gene activity. Compounds were screened in a titration series in 1536-well format. […] Data was normalized relative to Chenodeoxycholic acid control (100 uM, 100%), and DMSO only wells (basal, 0%). Concentration-response titration points for each compound were fitted to the Hill equation yielding concentrations of half-maximal stimulation (EC50) and maximal response (efficacy) values. qHTS protocol for FXR beta-lactamase assay in agonist mode [Step] [Parameter] [Value] [Description] 1. Reagent; 6 uL; 5000 cells/well 2. Incubation; 37 C for 5-7 hrs 3. Compounds; 23 nL; 0.59 nM to 92 uM 4. Controls (Chenodeoxycholic acid); 23 nL, - One column with dose response, start 200 uM, 1:2 dilutions in duplicates - Final concentrations of 100 uM and 60 uM in two columns 5. Incubation; 37 C for 16 hrs 6. Detection reagent; 1 uL of CCF4-dye 7. Incubation; RT for 2 hrs 8. Detection; Fluorescence; Envision plate reader

Chain of Bile acid receptor (Homo sapiens) (Q96RI1 whole entry, looked up): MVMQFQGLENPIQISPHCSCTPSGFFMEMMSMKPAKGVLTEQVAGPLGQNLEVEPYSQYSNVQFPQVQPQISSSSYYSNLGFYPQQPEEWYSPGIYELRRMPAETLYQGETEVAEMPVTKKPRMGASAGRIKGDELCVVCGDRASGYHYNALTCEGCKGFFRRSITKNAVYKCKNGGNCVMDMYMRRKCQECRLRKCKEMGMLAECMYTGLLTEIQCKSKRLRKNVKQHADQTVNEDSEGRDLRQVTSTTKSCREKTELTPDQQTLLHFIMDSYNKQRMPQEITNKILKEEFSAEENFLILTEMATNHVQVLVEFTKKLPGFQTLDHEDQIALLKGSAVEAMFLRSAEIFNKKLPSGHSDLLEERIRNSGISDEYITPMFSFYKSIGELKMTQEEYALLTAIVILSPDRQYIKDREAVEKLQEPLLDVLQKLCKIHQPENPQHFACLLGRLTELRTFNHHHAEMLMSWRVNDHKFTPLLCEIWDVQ

Structure (SMILES) | activation
O=C(O)[C@@H]1[C@H](C(=O)O)[C@@]2(Cl)C(Cl)=C(Cl)[C@]1(Cl)C2(Cl)Cl | 7.2% (inactive)
O=[N+]([O-])c1cc(C(F)(F)F)cc([N+](=O)[O-])c1Cl | -1.74% (inactive)
Nc1ccccc1O | -1.93% (inactive)
CCCCC(C=O)CC (stereo not given) | -2.35% (inactive)
CC(C)Cc1nccs1 | -0.154% (inactive)
CC(C)=CCC[C@@H](C)[C@H]1CC[C@@]2(C)C3=C(CC[C@]12C)[C@@]1(C)CC[C@H](O)C(C)(C)[C@@H]1CC3 | -5.29% (inactive)
O=C(O)CC(C(=O)O)C(CC(=O)O)C(=O)O (stereo not given) | -1.38% (inactive) and -0.082% (inactive)
CCCCN(CC)C(=O)SCCC | 3.83% (inactive)
CN(C)CCOCCN(C)C | -0.638% (inactive)
CC(/C=C/C=C(C)/C=C/C(=O)O)=C\C=C\C=C(C)\C=C\C=C(C)\C=C\C(=O)O | 3.47% (inactive)
Nc1cnn([C@@H]2O[C@H](CO)[C@@H](O)[C@H]2O)c(=O)n1 | -2.94% (inactive)
O=C(O)CN(CCCN(CC(=O)O)CC(=O)O)CC(=O)O | 8.42% (inactive)
O=C(O)CN(CCO)CCN(CC(=O)O)CC(=O)O | -2.73% (inactive)
CC(C)CCC[C@@H](C)[C@H]1CC[C@H]2[C@@H]3CC=C4C[C@@H](O)CC[C@]4(C)[C@H]3CC[C@]12C | 0.612% (inactive)
BrC1CCC(Br)C(Br)CCC(Br)C(Br)CCC1Br (stereo not given) | 3.55% (inactive)
O=[N+]([O-])c1ccc2nc[nH]c2c1 | -1.7% (inactive)
Cl[Si](Cl)(Cl)c1ccccc1 | 0.575% (inactive)
O=[N+]([O-])c1ccc(CCO)cc1 | -0.12% (inactive)
O=S(=O)(O)c1ccc(N=Nc2cc(S(=O)(=O)O)c3ccccc3c2O)c2ccccc12 | 2.06% (inactive)
C=CC(=O)NCO | 0.901% (inactive) and -4.9% (inactive)

Structure (SMILES) | activation
CCCN(CCOc1c(Cl)cc(Cl)cc1Cl)C(=O)n1ccnc1 | 4.58% (inactive)
OCC(CO)(CO)COCC(CO)(CO)CO | -6.39% (inactive)
N#CCc1ccccc1[N+](=O)[O-] | -1.36% (inactive)
Clc1ccc(Cl)c(Cl)c1Cl | 1.31% (inactive) and 2.13% (inactive)
CNC(=O)N(C)c1nc2ccccc2s1 | 4.82% (inactive)
Cc1c(COC(=O)C2C(/C=C(\Cl)C(F)(F)F)C2(C)C)cccc1-c1ccccc1 (stereo not given) | 2.08% (inactive)
CC(C)=CCC/C(C)=C\CO | -0.74% (inactive)
N#CSCSc1nc2ccccc2s1 | 15% (inactive)
O=C(O)c1cccc(C(=O)O)c1 | -0.333% (inactive)
Cn1sccc1=O | 1.01% (inactive)
CC(C)=CC1C(C(=O)OCc2coc(Cc3ccccc3)c2)C1(C)C (stereo not given) | 3.82% (inactive)
COc1ccc(C(O)(c2cncnc2)C2CC2)cc1 (stereo not given) | -0.99% (inactive)
CN(C)P(=O)(N(C)C)N(C)C | 3.22% (inactive)
CC(O)CN(CC(C)O)CC(C)O (stereo not given) | 0.256% (inactive)
CC(C)Oc1cc(-n2nc(C(C)(C)C)oc2=O)c(Cl)cc1Cl | 1.08% (inactive)
Cc1ccc(O)c(N)c1 | -0.664% (inactive)
N#Cc1cc(Br)c(O)c(Br)c1 | 1.36% (inactive)
CC#N | -1.26% (inactive)
COP(=O)(OC)Oc1nc(Cl)c(Cl)cc1Cl | -2.92% (inactive)
C=Cc1ccccc1Cl | 0.519% (inactive)
